17 compounds from PubChem BioAssay (EPA / NIEHS) can be followed below.

“And” between values parts separate entries of the source, which are not always exact repeats. Identical values can stand only once. Some compounds were tested as several samples or in several runs, with calls that do not always agree. The source made the active and inactive calls. How the source made its calls: active means hit-call score of the fitted dose curve at least 0.9, where 1 is the maximum; inactive means score below 0.9.

What is called AC50 is the midpoint of the concentration-response curve, whichever way the signal moves.

This assay in a line: CCTE_Mundy_HCI_hNP1_Casp3_7: CCTE's Caspase-Glo 3/7 Assay in human neuroprogenitor cells for Apoptosis, Mundy Lab (AID 2284240). The method, then: CCTE_Mundy_HCI_hNP1_Casp3_7 is a multiplexed, cell-based-readout assay that uses neural stem cells derived from a neuroepithelial cell lineage of WA09 embryonic cells with measurements taken at […] after chemical dosing in a microplate: 96-well plate.CCTE_Mundy_HCI_hNP1_Casp3_7 is one component of the CCTE_Mundy_HCI_hNP1_Casp3_7 assay. It measures apoptosis related to caspase activation using Luminescent Reporter.Data from the assay component CCTE_Mundy_HCI_hNP1_Casp3_7 was analyzed at the endpoint CCTE_Mundy_HCI_hNP1_Casp3_7_gain in the positive analysis fitting direction relative to DMSO as the negative control and baseline of activity. Using a type of viability reporter, gain -of-signal activity can be used to understand viability effects.
Human neural progenitor cells (hNP1) were obtained as cryopreserved cells from ArunA Biomedical, Athens Georgia. Cells are plated on pre-coated poly-L-ornithine/laminin clear bottom and opaque 96 well plates (day 0). Plates are placed in a 37 °C, 5% CO2 incubator for 40 to 44 hours at which time plates are removed from the incubator and 10 uL of a freshly made chemical solution is added to each well. Apoptosis was measured based on detection of activated caspase-3/7 using the Caspase-Glo 3/7 assay kit (Promega). Twenty-four hours after chemical treatment, 50ul of Caspase-Glo 3/7 assay buffer was added to each well and the plate incubated for 30min at room temperature. Luminescence was then recorded in each well using a FLUOstar Optima plate reader.
With `C=CCC1=C(C)[C@@H](OC(=O)[C@@H]2[C@@H](C=C(C)C)C2(C)C)CC1=O`, the compound was classed as inactive.
Regarding `CCCCC(CC)COC(=O)c1ccccc1C(=O)OCC(CC)CCCC` (stereo not drawn), the AC50 was 16.6 µM (active) and 11.1 µM (active).
Still for that read-out and setting: next, `Cc1ccc(-c2c(Cl)nc(C#N)n2S(=O)(=O)N(C)C)cc1`: 89.9 µM (active).
As to `CCCCNC(=O)n1c(NC(=O)OC)nc2ccccc21`, the AC50 is 7.6 µM (active).
Turning to `CNC(=O)ON=CC(C)(C)SC`, the outcome was inactive.
On to `CCOC(=O)CC(SP(=S)(OC)OC)C(=O)OCC` (stereo not drawn), for which the result was inactive and the AC50 was 84.5 µM (active).
Turning to `COP(=S)(OC)Oc1nc(Cl)c(Cl)cc1Cl`, the outcome was inactive.
Take `CC(C)(C)c1ccc(CSc2cnn(C(C)(C)C)c(=O)c2Cl)cc1`: the AC50 is 9.49 µM (active).
Take `CCOc1cc(Oc2ccc(C(F)(F)F)cc2Cl)ccc1[N+](=O)[O-]`: the AC50 is 52.1 µM (active).
In the case of `COC(=O)N(OC)c1ccccc1COc1ccn(-c2ccc(Cl)cc2)n1`, the AC50 is 33.5 µM (active).
Regarding `CO/C=C(/C(=O)OC)c1ccccc1Oc1cc(Oc2ccccc2C#N)ncn1`, the call was inactive.
Regarding `CCCCOC(=O)c1ccccc1C(=O)OCCCC`, the result was inactive.
Same read-out and setting: next, `C=CC1(C)OC(=O)N(c2cc(Cl)cc(Cl)c2)C1=O` (stereo not drawn): “inactive”; `N#Cc1nn(-c2c(Cl)cc(C(F)(F)F)cc2Cl)c(N)c1S(=O)C(F)(F)F` (stereo not drawn): “inactive”.
Same read-out and setting: in the case of `COP(N)(=O)SC` (stereo not drawn) it was “inactive”.
In the case of `CN(C)C(=S)SSC(=S)N(C)C`, the AC50 is 87.3 µM (active).
`C=CCC1=C(C)C(OC(=O)C2C(C=C(C)C)C2(C)C)CC1=O` (stereo not drawn): the result was inactive.
